Assay outcomes as filed in PubChem BioAssay.
DT40 TDP1 no CPT: qHTS for Inhibitors of human tyrosyl-DNA phosphodiesterase 1 (TDP1): qHTS in cells in absence of CPT | Potency, µM (highest dose often 46.2 µM), hits mostly inhibitors | AID 686978, 2013 | actives 15% (n = 420,000) | DT40 Tdp1-/- hTDP1 cells, no CPT, ATP luminescence, 48 h; note: nearly all actives have a fitted effect of over 55% in size
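Stably hTDP1-transfected Tdp1-null chicken DT40 cells were treated with library compounds minus camptothecin and grown for at least 48 hr at 37 °C, after which cellular ATP was quantified by luminescence.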
HT1080 IDH1KD tx: kills HT-1080 cells with IDH1 knockdown; HT-1080 IDH1 knockdown viability, ATP luminescence, 48 h; AID 686971; actives 2% (n = 360,000); Potency, µM (highest dose often 46.1 µM), usual class: cytotoxic
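% activity derives from luminescence (CellTiter-Glo), normalised to DMSO and no-cell wells. HT-1080-IDH1KD cells, 750/well, had 48 h compound exposure at 37 °C.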
DT40 TDP1 CPT: growth inhibition of DT40 Tdp1-/-;hTDP1 cells with camptothecin (screen for TDP1 inhibitors); chicken DT40 Tdp1-/-;hTDP1 cells + 20 nM CPT, ATP luminescence, 48 h; Potency, µM (titrated, usually from 46.2 µM), usual class: inhibitors; actives 12% (n = 420,000); note: nearly all actives have a fitted effect of over 55% in size
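Chicken DT40 Tdp1-/- cells stably complemented with human TDP1 were seeded at 400 cells/well in medium containing 20 nM camptothecin, exposed to pin-transferred compounds, and grown at 37 °C for at least 48 hr. Viability was read as ATP luminescence.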
HT1080NT lethal: kills 2HG-producing HT-1080-NT fibrosarcoma cells; HT-1080-NT fibrosarcoma viability, CellTiter-Glo ATP luminescence, 48 h; Potency, µM (series often up to 46.1 µM), usual class: cytotoxic; actives 1.6% (n = 360,000);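 note: NT is the 2HG producing partner of a matched IDH1 knockdown line; nearly all actives have a fitted effect of over 55% in size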
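Fibrosarcoma NT cells, 750 per well in 5% FBS RPMI, were exposed to compound for 48 hours. Viability: CellTiter-Glo luminescence.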
IL1B secr inh: inhibitors of inflammasome signaling (IL-1 beta secretion); activity change, % at 57.5 µM; THP-1 LPS/ATP IL-1B secretion, AlphaLISA, 16 h; stronger effect = lower value; actives 4.7% (n = 360,000); in the data active = activity change below about -50%; inconclusive = mostly about -30% to -49%
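Secreted IL-1B measured by AlphaLISA bead assay after 16 h compound exposure of THP-1 cells; compounds (final up to 57.5 uM) added 1 h before LPS (250 ng/mL) and ATP (1.25 mM) stimulation; lower signal means less secretion.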
ELG1 DNA repair: ELG1-dependent DNA repair inhibition; HEK293T ELG1-luciferase reporter, luminescence, 16 h; DNA damage induced by 5-fluorouridine; AID 504467; actives 2.3% (n = 330,000); Potency, µM (titrated, usually from 46.1 µM), hits mostly inhibitors; note: nearly all actives have a fitted effect of over 55% in size
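Quantitative HTS, concentration-response format. 2,000 cells/well co-treated with 5-fluorouridine and compound, 16 hr in 5% CO2 at 37 °C; ONE-Glo luminescence read after 30 min.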
Large screens that a line does not name were inactive. Compounds with a hit are over-represented: about 19% of the library has one in this group of screens. Unless noted, calls come from the whole dose curve; as a rule, active = well fitted curve in the direction sought with a large enough effect; inconclusive = small, poorly fitted or top-dose-only effect, or another doubt; inactive = no such curve, though single readings can be large; an effect the other way counts as inactive or inconclusive.

CCCS(=O)(=O)NC(=O)C1(C)CCN(C(=O)C2(c3ccc(Cl)cc3)CCCC2)C1 (stereo unspecified)	none (no result: ELG1 DNA repair)
COC(=O)c1cccc(NC(=S)Nc2ccc(Cl)c(Cl)c2)c1	DT40 TDP1 no CPT 26µM, HT1080 IDH1KD tx inconclusive, IL1B secr inh -65
CCOc1ccccc1NC(=O)C(OC(=O)c1cc(C)oc1C)c1ccccc1 (stereo unspecified)	DT40 TDP1 no CPT 18µM, DT40 TDP1 CPT inconclusive
CCCN1CCC(=O)N([C@H](CSc2ccccc2)c2ccccc2)CC1	DT40 TDP1 no CPT 18µM, DT40 TDP1 CPT 13µM, ELG1 DNA repair inconclusive
Cc1cc(OCCN2CCC(Cc3ccccc3)CC2)ccc1[N+](=O)[O-]	DT40 TDP1 no CPT inconclusive, HT1080 IDH1KD tx inconclusive, DT40 TDP1 CPT inconclusive, HT1080NT lethal inconclusive, IL1B secr inh -74.2
O=S1(=O)CCO[C@H]2Cc3ccccc3[C@H]2N1Cc1cccc(Cl)c1	DT40 TDP1 no CPT 17.8µM, DT40 TDP1 CPT inconclusive, ELG1 DNA repair inconclusive
COc1cc(-c2csc(CCn3nc(C)cc3C)n2)cc(OC)c1OC	DT40 TDP1 no CPT 18.4µM, DT40 TDP1 CPT 20.6µM
COc1ccc(CCNC(=O)c2ccc([N+](=O)[O-])cc2)cc1	DT40 TDP1 no CPT inconclusive, DT40 TDP1 CPT 23µM
CC(C)(C)NC(=O)C[C@H]1C[C@H](C(=O)N2CCOCC2)[C@@]2(C)c3[nH]c4cc(-c5ccco5)ccc4c3CCN2C1=O	DT40 TDP1 no CPT inconclusive, DT40 TDP1 CPT inconclusive
O=C(Nc1cc(C(F)(F)F)ccc1N1CCCC1)C1CC(=O)N(Cc2ccccc2)C1 (stereo unspecified)	none (no result: ELG1 DNA repair)
N#Cc1ccc(OCc2c(-c3ccccc3)nnn2CC(=O)O)cc1	none (no result: ELG1 DNA repair)
CCCCN(CC)C(=O)CSc1nc2n[nH]c(C)c2c(=N)n1-c1cccc(C)c1	DT40 TDP1 no CPT 21µM, DT40 TDP1 CPT 7.3µM, ELG1 DNA repair inconclusive
COc1ccccc1OCCn1c(-c2ccc(Br)cc2)nc2ccccc2c1=O	none (no result: HT1080 IDH1KD tx, HT1080NT lethal, IL1B secr inh, ELG1 DNA repair)
COC(=O)c1ccc(NS(=O)(=O)c2ccc(-c3cc(C)no3)s2)cc1	DT40 TDP1 no CPT inconclusive, DT40 TDP1 CPT inconclusive
CCc1cccc(NC(=O)C2CCCN2S(=O)(=O)c2ccccc2C(F)(F)F)c1 (stereo unspecified)	DT40 TDP1 no CPT 20.6µM, DT40 TDP1 CPT inconclusive
COc1ccc(S(=O)(=O)NC(C(=O)OCC(=O)Nc2ccc(N3CCOCC3)cc2)C(C)C)cc1 (stereo unspecified)	DT40 TDP1 no CPT inconclusive (no result: ELG1 DNA repair)
COc1ccc(CCNC(=O)c2ccccc2NS(=O)(=O)c2c(F)cccc2F)cc1	none
C=C1CCN(c2ccc(C(=O)NCc3ccc(C)cc3)cc2[N+](=O)[O-])CC1	IL1B secr inh -63, ELG1 DNA repair inconclusive
CCCCc1cc(=O)oc2cc(C)cc(OC(C)C(=O)NCc3cccnc3)c12 (stereo unspecified)	DT40 TDP1 CPT inconclusive, IL1B secr inh inconclusive
COc1cc(/C=C/C(=O)OCC(=O)Nc2ccc(NC(C)=O)cc2)cc(S(=O)(=O)N2CCc3ccccc32)c1OC	DT40 TDP1 no CPT inconclusive, HT1080NT lethal inconclusive, IL1B secr inh inconclusive, ELG1 DNA repair 21µM
CC(C)(C)c1nnc(NS(=O)(=O)c2ccc(F)cc2)s1	DT40 TDP1 no CPT inconclusive (no result: ELG1 DNA repair)
COc1cc(=O)n2c(c1C(=O)NC(C)c1ccco1)CCN(C(=O)c1cccc(C)c1C)CC2 (stereo unspecified)	DT40 TDP1 CPT 0.164µM (no result: HT1080 IDH1KD tx, HT1080NT lethal, IL1B secr inh, ELG1 DNA repair)
